Results: the supplement of paper PMC13380429
Unmarked numbers belong to inactive results.

System: Vero E6 infected with SARS-CoV-2
Assay: inhibition of SARS-CoV-2 cytopathic effect; higher = more antiviral protection, active = above 15
Details: 48 h

Row | SMILES | inhibition of SARS-CoV-2 cytopathic effect (1 nM) [%] | inhibition of SARS-CoV-2 cytopathic effect (8.33 nM) [%] | inhibition of SARS-CoV-2 cytopathic effect (100 nM) [%] | inhibition of SARS-CoV-2 cytopathic effect (833.33 nM) [%] | inhibition of SARS-CoV-2 cytopathic effect (10000 nM)
1 | C[C@H](Nc1ncnc2[nH]cnc12)c1cc2ccc(F)cc2nc1-c1ccccn1 | 0.375 | 4.37 | 4.2 | 1.33 | -3.42%
2 | CNC(=O)O[C@H]1COc2ccc(N3CCN(C4COC4)CC3)cc2[C@@H]1NC(=O)c1ccc(F)cc1 | 1.12 | -0.75 | -1.06 | 0.34 | 1.4%
3 | Fc1ccc(CN2CCC(Nc3ccc(C(F)(F)F)nn3)CC2)cc1F | 0.35 | 2.13 | 2.17 | 1.38 | -6.9%
4 | O=C(C(c1ccccc1)c1ccccc1)N1CCN(CC(O)COc2cccc3ncccc23)CC1 (stereo not given) [dofequidar] | -0.98 | 4.84 | -1.1 | -0.87 | 1.44%
5 | C[C@H](C[C@H](N)C(=O)O)C(=O)O | -1.19 | -0.93 | -1.73 | -0.6 | -0.35%
6 | CCOCc1nc2c(N)nc3ccccc3c2n1CC(C)(C)O [resiquimod] | 2.06 | 3.82 | 1.55 | 1.03 | -1.23%
7 | Oc1ccc(Cl)cc1 [parachlorophenol] | 1.78 | -0.13 | 1.68 | 2.25 | -1.37%
8 | CCCCCCCCCC(=O)O[C@H]1CC[C@H]2[C@@H]3CCC4=CC(=O)CC[C@@H]4[C@H]3CC[C@]12C [Nandrolone decanoate] | 0.16 | 0.18 | -0.72 | 0.02 | -4.93%
9 | COCC1(CO)C(=O)C2CCN1CC2 (stereo not given) | -1.69 | -1.26 | -0.44 | -0.13 | 4.84%
10 | CCN1C[C@H](C)n2c(c(O)c3c(=O)n(Cc4ccc(F)c(Cl)c4)nc(C(=O)NC)c32)C1=O | -0.8 | 0.13 | -1.06 | 0.69 | -2.34%
11 | CCOc1ccc(-n2c([C@@H](C)N(Cc3cccnc3)C(=O)Cc3ccc(OC(F)(F)F)cc3)nc3ncccc3c2=O)cc1 (racemic) | 0.51 | 2.23 | 0.96 | 1.88 | -1.62%
12 | Cc1cccn2c(=O)c(/C=C(\C#N)c3nc4ccccc4s3)c(Oc3ccc(F)cc3)nc12 | -2.85 | 0.91 | -1.07 | -1.93 | -0.23%
13 | CN(C)CCOC(=O)COc1ccc(Cl)cc1 [meclofenoxate] | 2.47 | 0.23 | 1.17 | 1.28 | 1.66%
14 | O=C(CNC(=O)c1cccc(C(F)(F)F)c1)N[C@@H]1CCN(Cc2ccc(Cl)cc2)C1 [teijin-compound-1] | -1.08 | -0.19 | 0.66 | -1.99 | -4.88%
15 | C[N+]1(C)[C@@H]2CC[C@H]1C[C@@H](OC(=O)C(O)c1ccccc1)C2 (stereo not given in full) [homatropine-methylbromide] | 0.79 | 1.12 | 0.14 | 0.62 | 0.96%
16 | C[C@H](Nc1cc(-c2cnn(C)c2)cc(Nc2cnccn2)n1)c1ccc(F)cc1 | 1.93 | 1.68 | 2.86 | -4.39 | -8.8%
17 | Fc1cc(-c2cccc3ncc(-c4cnn(C5CCNCC5)c4)nc23)cc(F)c1CN1CCOCC1 | 1.49 | 2.64 | -2.32 | -1.44 | 63.3% (active)
18 | Cc1cc([C@@H](C)Nc2ccccc2C(=O)O)c2nc(N3CCOCC3)cc(=O)n2c1 | -0.68 | -0.79 | -4.63 | -7.74 | -2.98%
